ROC1-CUL1 inh = inhibitors of human ROC1-CUL1 ubiquitin ligase activity | inhibition, % at 10 µM | in vitro K48 di-Ub FRET, acceptor:donor ratio, 45 min | AID 1347404, 2020 | 0.6% of 140,000 active; in the data active = inhibition above about 25%
Target sequence (P62877 whole entry, looked up): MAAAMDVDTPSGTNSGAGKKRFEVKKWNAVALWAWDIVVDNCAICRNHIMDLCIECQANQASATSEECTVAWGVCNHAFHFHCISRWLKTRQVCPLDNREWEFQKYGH
Target sequence (Q13616 whole entry, looked up): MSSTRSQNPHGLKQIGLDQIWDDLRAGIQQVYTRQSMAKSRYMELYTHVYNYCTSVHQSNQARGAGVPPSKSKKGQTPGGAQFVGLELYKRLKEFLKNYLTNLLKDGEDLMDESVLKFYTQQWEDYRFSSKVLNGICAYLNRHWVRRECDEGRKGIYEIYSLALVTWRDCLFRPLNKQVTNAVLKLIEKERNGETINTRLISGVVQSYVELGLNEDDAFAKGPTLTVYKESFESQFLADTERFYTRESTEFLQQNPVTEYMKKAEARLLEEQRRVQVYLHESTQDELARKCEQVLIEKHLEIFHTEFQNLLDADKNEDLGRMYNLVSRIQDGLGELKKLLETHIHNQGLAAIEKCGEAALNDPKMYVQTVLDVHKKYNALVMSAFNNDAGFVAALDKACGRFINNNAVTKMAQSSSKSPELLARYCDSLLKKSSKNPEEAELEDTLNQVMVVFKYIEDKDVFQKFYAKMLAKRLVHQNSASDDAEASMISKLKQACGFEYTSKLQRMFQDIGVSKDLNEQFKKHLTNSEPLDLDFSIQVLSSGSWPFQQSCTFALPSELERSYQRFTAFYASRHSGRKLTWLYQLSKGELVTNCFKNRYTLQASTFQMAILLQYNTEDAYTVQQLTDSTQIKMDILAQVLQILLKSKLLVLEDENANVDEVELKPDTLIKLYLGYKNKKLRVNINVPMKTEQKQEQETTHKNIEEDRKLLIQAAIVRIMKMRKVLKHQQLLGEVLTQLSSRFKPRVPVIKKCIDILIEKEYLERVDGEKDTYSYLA
* hit, by the source's call. The entries come from a sample that favours hits as a whole.

SMILES	ROC1-CUL1 inh
CCN1CC=C2C(C#N)C(=N)C(C#N)(C#N)[C@H](c3ccc4c(c3)OCO4)[C@H]2C1 (stereo not given in full)	-5
COC1=CC(=NC#N)C(Br)=CC1=NC#N	104*
O=C(CSc1nnc(Cc2ccccc2)o1)Nc1ccc(Cl)c(Cl)c1	92*
CCOC(=O)c1nn(-c2ccccc2)c(=O)c2c(N)scc12	-5
COc1ccc(CCNC(=O)CCC2(Cc3ccc(OC)cc3F)CCC(=O)N2)cc1 (stereo not given)	2
O=C1C(Cl)=C(Cl)C(=O)C(CCNc2ncccn2)=C1Cl	98*
COc1ccc(Br)cc1/C=C/C(=O)c1ccc(OS(C)(=O)=O)cc1	0
Cc1ccc(C(=O)O)cc1-c1ccc(/C=C2\SC(=O)N(Cc3ccccc3)C2=O)o1	14
COc1cc(C)c(CC2=NC(=S)N(c3ccc(Cl)cc3)C2=O)cc1C(C)C	8
CCCCCCCNC(=O)c1ccc(C#CC(C)(C)O)cc1	8
COc1cc(CNCCSC)ccc1OCC(O)CN1CCCCCC1 (stereo not given)	4
Nc1cc(C(F)(F)F)ccc1Sc1ccccc1C(=O)O	7
CC1CC(=O)c2cn3ncnc3nc2C1 (stereo not given)	-8
CCOc1ccc(/C=C2/C(=O)NN(c3ccc(I)cc3)C2=O)cc1	-3
CCC1CCCCN1S(=O)(=O)c1cc(OC)c(C)cc1OC (stereo not given)	-1
Cc1ccc(S(=O)(=O)Cc2ccc(Cl)cc2Cl)cc1	2
CC(C)(C)c1ccc(CN2CCN(c3ccnc4cc(Cl)ccc34)CC2)cc1	1
CSc1ccc(OC2=N/C(=C\c3ccccc3)C(=O)N2c2ccc(C)cc2)cc1	0
CCCCC(=O)Nc1ccccc1NC(=O)C(C)C	-3
COc1cccc(/C=C2\CCC(=C3SCCS3)C2=O)c1	-7
COc1ccc(C(=O)NC(=S)Nc2cccc(C)n2)cc1	1
COc1cc(/C=C2\SC(=O)N(Cc3ccc(F)cc3)C2=O)ccc1OCc1ccc(C(=O)O)cc1	17
CC(=O)N1/C(=C/c2ccccc2O)C(=O)c2cc(Br)ccc21	7
Cc1cc(/C=C2/C(=O)NC(=S)N(c3cccc(F)c3)C2=O)c(C)n1-c1ccccc1	14
O=C1/C(=C/c2ccc(O)cc2)CS(=O)(=O)c2ccccc21	6
SMILES	ROC1-CUL1 inh
O=S(=O)(O)c1ccc2c(S(=O)(=O)O)cccc2c1	5
CCCCCC1=NN2C(=N)/C(=C\c3ccc([N+](=O)[O-])o3)C(=O)N=C2S1	101*
c1cc2c(cc1-c1nn3c(C4CCCCC4)nnc3s1)OCCO2	-8
Cc1cc(C)c2c(=O)[nH]c(SCC(=O)c3ccc(O)c(O)c3)nc2n1	4
O=c1c2ccccc2nnn1Cc1ccccc1	-6
Oc1ccc(-c2cnc3ccccc3n2)cc1	3
CCCCS(=O)c1cc2c(c([N+](=O)[O-])c1)-c1c(cc([N+](=O)[O-])cc1[N+](=O)[O-])C2=O (stereo not given)	-12
O=C1NN(c2ccc(I)cc2)C(=O)/C1=C\c1ccc(N2CCOCC2)cc1	-3
Fc1ccccc1CSc1nnc2c(n1)OC(c1ccccc1Cl)Nc1ccccc1-2 (stereo not given)	4
C#CCOc1c(Cl)cc(/C=C2\SC(=O)N(CCC)C2=O)cc1OC	1
COc1ccc(OC)c(CC(=O)N2CCOc3ccc(CN4CCN(CCO)CC4)cc3C2)c1	6
Cc1cccc(S(=O)(=O)N2CCN(C)CC2)c1	-1
N#CC1C(=N)Oc2n[nH]c(-c3ccc(-c4ccccc4)cc3)c2C1c1ccccn1 (stereo not given)	31*
CCOc1cc(/C=C2\C(=O)NN(c3ccccc3)C2=O)cc(Cl)c1OCCOc1ccc(C)cc1C	14
CCOc1ccc2nc(N)sc2c1	-3
O=C1NN(c2ccc(Cl)c(Cl)c2)C(=O)/C1=C/c1ccc(Cl)cc1	78*
COc1cccc(C2CC(=O)N=C3C2C(=O)N(C)c2nc4ccccc4n23)c1OC (stereo not given)	-3
O=C1NC(=S)N(c2cccc(F)c2)C(=O)/C1=C/c1ccc(N2CCCC2)o1	26*
O=C(CSc1n[nH]c(-c2ccccc2)n1)c1ccc(O)c(O)c1	27*
COc1ccc(N2C(=O)/C(=C\c3ccc(O)c(Br)c3)SC2=S)cc1	42*
Cc1ccc(N2C(=O)NC(=O)/C(=C\c3cc(Br)c(Sc4ccc(Cl)cc4)o3)C2=O)cc1	100*
O=C(CSc1nc2scc(-c3ccco3)c2c(=O)n1-c1ccccc1)c1ccc(F)cc1	97*
Cc1ccc(Nc2nc(Cl)nc(N3CCOCC3)n2)cc1Cl	-6
Cc1ccc(-c2[nH]nc3c2C(c2ccc(O)c(O)c2)C(C#N)C(=N)O3)cc1 (stereo not given)	35*
CCCCCOc1ccc(C2C(C(=O)c3cc4ccccc4o3)C(=O)C(=O)N2c2nc3ccc(OCC)cc3s2)cc1OC (stereo not given)	-6
SMILES	ROC1-CUL1 inh
O=C1C2C(c3ccc(Cl)cc3)OC3(C(=O)c4ccccc4C3=O)C2C(=O)N1c1ccccc1Cl (stereo not given)	4
CCc1cc2c(=O)n(-c3ccc(Cl)cc3)c(SCC(=O)c3ccc(C)cc3)nc2s1	-7
O=C(Cc1noc2ccccc12)Nc1cccc(C(F)(F)F)c1	8
Cc1ccc(N2C(=O)NC(=O)/C(=C\c3cccs3)C2=O)cc1C	-8
CCOC(=O)c1cc(-c2ccc(/C=C3/C(=O)NN(c4ccccc4)C3=O)o2)ccc1Cl	-2
Cc1ccc(N2C(=O)/C(=C/c3cc(C)n(-c4cccc(C(=O)O)c4)c3C)C(=O)N(C)C2=S)cc1	34*
CCc1ccc(N=C2NC(=O)/C(=C/c3cc(C)n(-c4ccncc4)c3C)S2)cc1	4
CCC(C)NC(=O)c1c2nc3ccccc3nc2n2c1[nH]c(=O)c1ccccc12 (stereo not given)	53*
O=C(c1cc2c(=O)n3ccccc3nc2n1Cc1ccccc1)N1CCCCC1	5
O=[N+]([O-])c1ccc2[nH]c(O)c(N=Nc3ccccc3[N+](=O)[O-])c2c1	1
CCOc1ccc(Br)cc1/C=C1/C(=O)NN(c2ccc(I)cc2)C1=O	21
O=C1OC(c2ccccc2)=N/C1=C/c1cccc(OC(=O)c2cccs2)c1	-2
CC#CCN1C(=O)NC(CCc2ccccc2)(C2CCN(Cc3ccccc3C)CC2)C1=O (stereo not given)	5
COc1ccc(N2CN3O[C@]4(CC[C@H]5CC4C5(C)C)C[C@@]3(c3ccc(OC)cc3)C2)cc1	-3
CN(Cc1ccccn1)c1ccc(C(=O)N2CCC(Oc3cccnc3)CC2)cn1	11
Cc1ccc(C)c(C(C)CCC(=O)O)c1 (stereo not given)	6
CC(=O)CSc1ncnc2sc(-c3ccccc3)cc12	10
Cc1cccc(-c2nnc(SCC3=Nc4c(Cl)cccc4C(=O)C3)n2C)c1	3
O=C(O)c1cc2ccoc2cc(C(=O)O)c1=O	100*
COc1ccc(C2C(C(=O)c3ccc(Cl)cc3)C(=O)C(=O)N2c2ccc(C)c(Br)c2)c(OC)c1 (stereo not given)	2
CCOC(=O)C1(Cc2ccc(OC)cc2)CCN(C(=O)c2cccnc2)CC1	-7
CC1(C)CC(CCNC(=O)Nc2nn[nH]n2)(c2ccccc2)CCO1 (stereo not given)	10
